This passage reports Potency and outcome results from PubChem BioAssay (Tox21).

The nature of experiment [1]: qHTS assay to identify small molecule antagonists of the thyroid receptor (TR) signaling pathway - cell viability counter screen (AID 743064). Note: nearly all actives have a fitted effect of over 50% in size. Note: potency is the fitted concentration of half-maximal effect. A digest of the protocol: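 Plate GH3.TRE-Luc cells; incubate 4 h at 37 °C; add compound, then T3 to 1 nM final; incubate 23.5 h; add CellTiter-Fluor; incubate 30 min at 37 °C, 5% CO2; read fluorescence.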
The nature of experiment [2]: qHTS assay to identify small molecule antagonists of the thyroid receptor (TR) signaling pathway (AID 743065). Note: series mostly up to about 70 µM; nearly all actives have a fitted effect of over 55% in size. In outline:
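GH3.TRE-Luc rat pituitary cells carrying two TR response elements driving luciferase were plated for 4 h, given compound plus 1 nM T3 (final), and incubated 23.5 h at 37 C. ONE-Glo luminescence measured reporter inhibition; CellTiter-Fluor fluorescence tracked cytotoxicity.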
In general terms: Quantitative high-throughput screening tests each substance at several concentrations.

Experiment [3] concerns thyroid hormone receptor (rat, GH3 cells). The experiment is described as follows: qHTS assay to identify small molecule agonists of the thyroid receptor (TR) signaling pathway (AID 743066; calls by dose curve).
Experiment [4] can be described thus: qHTS assay to identify small molecule antagonists of the estrogen receptor alpha (ER-alpha) signaling pathway - cell viability counter screen (AID 743074; calls by dose curve;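 note: HEK293 cells carrying ER-alpha-UAS-bla reporter stimulated with 17beta-estradiol; nearly all actives have a fitted effect of over 45% in size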).
Experiment [5] can be described thus: qHTS assay to identify small molecule antagonists of the estrogen receptor alpha (ER-alpha) signaling pathway using the BG1 cell line - cell viability counter screen (AID 743081).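 Note: compound given together with 17beta-estradiol as the ER stimulus; series mostly up to about 70 µM; nearly all actives have a fitted effect of over 45% in size.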
Experiment [6] addresses Aromatase (Homo sapiens) (UniProt P11511). The experiment is described as follows: qHTS assay to identify aromatase inhibitors (AID 743083). Note: series mostly up to about 70 µM; nearly all actives have a fitted effect of over 55% in size.
Experiment [7] is described as follows: qHTS assay to identify aromatase inhibitors - cell viability counter screen (AID 743084).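 Note: cells stimulated with testosterone during compound exposure; nearly all actives have a fitted effect of over 55% in size.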
Experiment [8] has as its target Aryl hydrocarbon receptor (Homo sapiens) (UniProt P35869). Nature of the experiment: qHTS assay to identify small molecule that activate the aryl hydrocarbon receptor (AhR) signaling pathway (AID 743085).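 For activation: HG2L7.5c1 human HepG2 liver cells with stably integrated DRE-driven firefly reporter; series mostly up to about 70 µM.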 Note: nearly all actives have a fitted effect of over 15% in size. Note: potency is the fitted concentration of half-maximal effect. A digest of the protocol: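 Steps: seed HepG2-AhR-luc cells; allow 5 h at 37C; pin-transfer test compound or vehicle; incubate 24 h at 37C; add viability dye (30 min, 37C) and read fluorescence; add luciferase substrate (30 min, RT) and read luminescence.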

Experiment [9] can be described thus: qHTS assay to identify small molecule that activate the aryl hydrocarbon receptor (AhR) signaling pathway - cell viability counter screen (AID 743086).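 Note: HepG2 liver cells carrying the AhR DRE luciferase reporter; series mostly up to about 70 µM; nearly all actives have a fitted effect of over 45% in size.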 In outline: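 HepG2-AhR-luc (HG2L7.5c1) cells, 4000/well, were preincubated 5 h at 37C, exposed to compound in qHTS format for 24 hr at 37C, then given CellTiter-Fluor for 30 min; viability was read as fluorescence in the reporter wells.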

A short description of experiment [10]: qHTS assay for small molecule agonists of the antioxidant response element (ARE) signaling pathway (AID 743202; active = well fitted activation curve with a large enough effect in the signal ratio in the repeat runs, not every such curve was filed as active; the % refers to the signal ratio). A digest of the protocol: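 Following a 16 h, 37 C exposure of reporter HepG2 cells (ARE-driven beta-lactamase, 2,000 cells/well) to compounds, FRET substrate was applied for 2 h at room temperature and fluorescence intensity recorded.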
A short description of experiment [11]: qHTS assay for small molecule agonists of the antioxidant response element (ARE) signaling pathway - cell viability counter screen (AID 743203; calls by dose curve; note: nearly all actives have a fitted effect of over 55% in size). In outline:
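Parallel cytotoxicity read-out for the ARE-bla screen: HepG2 reporter cells, 16 hrs with compounds, then CellTiter-Glo luminescence.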

A short description of experiment [12]: qHTS assay for small molecule activators of the heat shock response signaling pathway - cell viability counter screen (AID 743209). Note: nearly all actives have a fitted effect of over 50% in size. In outline:
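To flag cytotoxic compounds, HSE-bla HeLa cells plated at 1500 cells/well were dosed for 5 h at 37 C, followed by the reporter FRET read and then CellTiter-Glo, with luminescence recorded 30 min after reagent addition.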

A short description of experiment [13]: qHTS assay for small molecule activators of the heat shock response signaling pathway (AID 743210; active = well fitted activation curve with a large enough effect in the signal ratio in the repeat runs, with a control signal flat, not every such curve was filed as active; the % refers to the signal ratio; note: series mostly up to about 63 µM). A digest of the protocol:
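Heat shock element–beta-lactamase HeLa reporter cells; qHTS with compounds for 5 h at 37 C; detection by FRET substrate fluorescence after 2.5 h at RT.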

In experiment [14] the target is Estrogen receptor (Homo sapiens) (UniProt P03372). Nature of the experiment: qHTS assay to identify small molecule antagonists of the estrogen receptor alpha (ER-alpha) signaling pathway (AID 743069; active = well fitted curve in the direction sought with a large enough effect in the signal ratio in the repeat runs, not every such curve was filed as active; the % refers to the signal ratio). In outline: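 A 17beta-estradiol challenge was applied right after compound transfer to ER-alpha-UAS-bla HEK293 cells previously kept in charcoal-stripped serum. Plates stood 18 hr at 37C and 5% CO2; fluorescence was read following 2 hr FRET substrate loading at room temperature.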
Estrogen receptor (Homo sapiens), sequence (P03372 whole entry, looked up): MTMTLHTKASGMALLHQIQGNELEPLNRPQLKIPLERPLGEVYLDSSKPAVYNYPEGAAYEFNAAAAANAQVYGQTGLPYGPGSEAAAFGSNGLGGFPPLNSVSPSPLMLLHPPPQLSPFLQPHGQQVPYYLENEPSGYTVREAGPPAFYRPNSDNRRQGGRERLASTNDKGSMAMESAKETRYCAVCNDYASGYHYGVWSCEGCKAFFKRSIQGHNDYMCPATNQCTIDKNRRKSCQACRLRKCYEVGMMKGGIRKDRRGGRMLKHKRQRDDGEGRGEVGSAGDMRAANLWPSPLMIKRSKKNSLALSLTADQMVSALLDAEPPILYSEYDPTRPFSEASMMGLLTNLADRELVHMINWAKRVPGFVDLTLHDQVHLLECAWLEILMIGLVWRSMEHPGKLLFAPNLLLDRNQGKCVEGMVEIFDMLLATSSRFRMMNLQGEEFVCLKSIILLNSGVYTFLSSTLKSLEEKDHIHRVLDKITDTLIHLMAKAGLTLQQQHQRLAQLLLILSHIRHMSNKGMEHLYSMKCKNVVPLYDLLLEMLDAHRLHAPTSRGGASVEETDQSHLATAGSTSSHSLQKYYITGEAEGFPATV

Experiment [15] shares this target. Nature of the experiment: qHTS assay to identify small molecule agonists of the estrogen receptor alpha (ER-alpha) signaling pathway (AID 743075; calls by dose curve;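 note: HEK293 GripTite cells with ER-alpha and UAS-driven beta-lactamase reporter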).
Experiment [16] shares this target. Nature of the experiment: qHTS assay to identify small molecule agonists of the estrogen receptor alpha (ER-alpha) signaling pathway using the BG1 cell line (AID 743079). Note: nearly all actives have a fitted effect of over 20% in size. Note: potency is the fitted concentration of half-maximal effect.
Experiment [17] is described as follows: qHTS assay to identify small molecule antagonists of the peroxisome proliferator-activated receptor gamma (PPARg) signaling pathway - cell viability counter screen (AID 743194). Note: nearly all actives have a fitted effect of over 55% in size. In outline: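 PPARg-UAS-bla HEK293H cells were plated, rested 5 h at 37 C, then treated with compounds plus rosiglitazone (50 nM final) for 17 h at 37 C; viability was then read by CellTiter-Glo luminescence after 30 min at room temperature.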

A short description of experiment [18]: qHTS assay to identify small molecule antagonists of the estrogen receptor alpha (ER-alpha) signaling pathway using the BG1 cell line (AID 743080; calls by dose curve;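 note: BG1 cells stimulated with 17beta-estradiol alongside compound; series mostly up to about 70 µM; nearly all actives have a fitted effect of over 25% in size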). A digest of the protocol: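 Endogenous full-length ER-alpha in BG1-Luc-4E2 cells drives a stably integrated 4×ERE luciferase gene; compounds were tested against 17beta-estradiol over 21.5 h, with luminescence and multiplexed viability fluorescence recorded.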

In experiment [19] the target is Peroxisome proliferator-activated receptor gamma (Homo sapiens) (UniProt P37231). The experiment is described as follows: qHTS assay to identify small molecule agonists of the peroxisome proliferator-activated receptor gamma (PPARg) signaling pathway (AID 743094; active = well fitted activation curve with a large enough effect in the signal ratio in the repeat runs, not every such curve was filed as active; the % refers to the signal ratio). In outline: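 Fluorescence-based beta-lactamase readout in HEK293H PPARg UAS-bla cells after 17 h compound exposure (37C) and 1 h B/G FRET substrate incubation at room temperature.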
Peroxisome proliferator-activated receptor gamma (Homo sapiens), sequence (P37231 whole entry, looked up): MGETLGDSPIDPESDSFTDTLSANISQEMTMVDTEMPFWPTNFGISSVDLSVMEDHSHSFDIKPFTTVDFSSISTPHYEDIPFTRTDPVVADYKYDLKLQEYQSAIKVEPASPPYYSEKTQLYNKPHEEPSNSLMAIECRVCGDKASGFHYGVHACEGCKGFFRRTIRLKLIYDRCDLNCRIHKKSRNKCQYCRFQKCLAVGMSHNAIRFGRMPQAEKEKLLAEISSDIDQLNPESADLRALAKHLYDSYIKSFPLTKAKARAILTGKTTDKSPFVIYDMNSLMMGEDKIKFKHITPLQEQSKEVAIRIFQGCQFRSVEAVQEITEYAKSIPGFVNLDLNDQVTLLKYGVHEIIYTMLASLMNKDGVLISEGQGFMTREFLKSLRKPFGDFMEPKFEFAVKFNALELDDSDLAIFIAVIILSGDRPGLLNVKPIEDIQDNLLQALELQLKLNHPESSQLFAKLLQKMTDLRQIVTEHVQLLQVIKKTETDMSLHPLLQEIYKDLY

For experiment [20] the target is unchanged. The experiment is described as follows: qHTS assay to identify small molecule antagonists of the peroxisome proliferator-activated receptor gamma (PPARg) signaling pathway (AID 743191; calls by dose curve; note: nearly all actives have a fitted effect of over 30% in size; note: potency is the fitted concentration of half-maximal effect). A digest of the protocol:
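GeneBLAzer PPARg UAS-bla HEK293H cells carrying a UAS-driven beta-lactamase reporter were plated at 3000 cells/well, preincubated 5 h at 37C, then given compound for 17 h at 37C; LiveBLAzer B/G FRET substrate was read after 1 h at room temperature.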

The structures appear in SMILES notation. Records with an inconclusive call do not appear. Activity calls are given as the source filed them. Unless noted, calls come from the whole dose curve; as a rule, active = well fitted curve in the direction sought with a large enough effect in the repeat runs; inconclusive = weak or mixed curves; inactive = no such curve, though single readings can be large; an effect the other way counts as inactive or inconclusive.

Aryl hydrocarbon receptor (Homo sapiens), sequence (P35869 whole entry, looked up): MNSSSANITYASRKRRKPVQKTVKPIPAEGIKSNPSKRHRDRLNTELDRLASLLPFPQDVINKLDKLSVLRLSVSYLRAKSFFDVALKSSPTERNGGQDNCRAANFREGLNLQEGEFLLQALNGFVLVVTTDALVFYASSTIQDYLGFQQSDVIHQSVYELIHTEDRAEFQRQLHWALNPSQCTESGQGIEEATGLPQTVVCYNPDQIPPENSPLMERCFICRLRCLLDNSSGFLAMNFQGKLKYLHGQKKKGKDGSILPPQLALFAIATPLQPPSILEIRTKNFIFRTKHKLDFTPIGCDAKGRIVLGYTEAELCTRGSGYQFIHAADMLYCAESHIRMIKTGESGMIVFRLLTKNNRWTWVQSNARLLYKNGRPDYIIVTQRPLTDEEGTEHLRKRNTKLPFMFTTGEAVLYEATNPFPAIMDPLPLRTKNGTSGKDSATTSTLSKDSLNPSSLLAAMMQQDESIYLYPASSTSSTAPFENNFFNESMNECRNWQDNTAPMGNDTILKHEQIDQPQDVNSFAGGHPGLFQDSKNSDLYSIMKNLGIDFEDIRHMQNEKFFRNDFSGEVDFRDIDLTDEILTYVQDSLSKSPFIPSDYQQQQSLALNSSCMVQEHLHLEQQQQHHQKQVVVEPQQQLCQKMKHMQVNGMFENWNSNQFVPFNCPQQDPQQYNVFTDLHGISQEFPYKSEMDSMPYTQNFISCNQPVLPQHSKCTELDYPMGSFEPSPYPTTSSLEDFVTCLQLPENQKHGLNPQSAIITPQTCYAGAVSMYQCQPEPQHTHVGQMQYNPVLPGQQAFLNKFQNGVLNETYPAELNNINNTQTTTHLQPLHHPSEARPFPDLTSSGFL
Aromatase (Homo sapiens), sequence (P11511 whole entry, looked up): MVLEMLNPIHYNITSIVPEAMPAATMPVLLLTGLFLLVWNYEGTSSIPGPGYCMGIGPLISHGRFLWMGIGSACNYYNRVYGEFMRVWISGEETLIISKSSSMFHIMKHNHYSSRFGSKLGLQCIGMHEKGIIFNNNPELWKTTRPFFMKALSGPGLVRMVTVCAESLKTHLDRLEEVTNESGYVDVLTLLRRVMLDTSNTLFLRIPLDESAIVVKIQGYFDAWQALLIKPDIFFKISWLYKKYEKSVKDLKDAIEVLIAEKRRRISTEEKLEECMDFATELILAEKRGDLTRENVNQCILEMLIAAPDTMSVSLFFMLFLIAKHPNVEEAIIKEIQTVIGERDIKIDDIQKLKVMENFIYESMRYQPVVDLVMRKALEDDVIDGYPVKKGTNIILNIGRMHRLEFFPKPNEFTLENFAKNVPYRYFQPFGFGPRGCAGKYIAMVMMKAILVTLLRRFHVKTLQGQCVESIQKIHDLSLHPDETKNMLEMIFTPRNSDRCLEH

On to `CC(=O)S[C@H](C(=O)N[C@H]1Cc2ccccc2[C@H]2CCC[C@@H](C(=O)O)N2C1=O)C(C)C`, for which the Potency entry in experiment [1], in experiment [2], in [5], in experiment [6], in experiment [7] and in experiment [8] was “inactive” throughout. For the same compound, the Potency result in experiment [9], in experiment [10] and in [11] was “inactive” throughout. Moreover, the outcome in experiment [3], in [4], in experiment [12] and in [13] was inactive.
On to `COc1ccc(C(=O)Nc2ccccc2)cc1[N+](=O)[O-]`, for which the Potency result in experiment [1], in experiment [2], in experiment [14], in [15], in [5] and in experiment [6] was “inactive” in each case. Besides, the Potency result in [7], in experiment [9], in experiment [17] and in [11] was “inactive” throughout. For the same compound, the compound was called inactive in experiment [3], in [4] and in experiment [12]. The Potency in [16] is 3.09 µM (active); in experiment [8], 30.9 µM (active).
Turning to `Sc1nc(S)nc(S)n1`, the Potency entry in experiment [1], in [2], in experiment [5], in [6], in experiment [7] and in experiment [8] was “inactive” each time. In addition, the Potency result in experiment [17] and in experiment [11] was “inactive” in each case. Besides, the compound was classed as inactive in experiment [3], in [4] and in experiment [12].
For `CCCCCO`, the Potency entry in experiment [1], in experiment [2], in [14], in experiment [15], in [16] and in [18] was “inactive” throughout. For the same compound, the Potency entry in [6], in [7], in experiment [8], in experiment [9], in experiment [17] and in experiment [10] was “inactive” in each case. Further, the compound was classed as inactive in [3], in experiment [4], in experiment [12] and in [13].
Regarding `c1ccc(-c2ccc(-c3ccccc3)cc2)cc1`, the Potency result in experiment [1], in [2], in experiment [14], in experiment [15], in experiment [5] and in experiment [7] was “inactive” in each case. Also, the Potency result in [9], in experiment [17], in experiment [10] and in experiment [11] was “inactive” throughout. For the same compound, the call in experiment [3], in [4] and in [12] was inactive. The Potency in [16] is 0.791 µM (active).
`CO[C@@H]1[C@@H](O[C@@H]2O[C@H](C)[C@@H](O[C@H]3C[C@@](C)(O)[C@@H](O)[C@H](C)O3)[C@H](N(C)C)[C@H]2O)[C@@H](CC=O)C[C@@H](C)[C@@H](O[C@@H]2CC[C@H](N(C)C)[C@@H](C)O2)/C=C/C=C/C[C@@H](C)OC(=O)C[C@H]1OC(C)=O`: in experiment [1], the Potency was 26.6 µM (active). Moreover, the Potency entry in experiment [14], in experiment [15], in experiment [16], in experiment [18], in experiment [6] and in [7] was “inactive” in each case. Also, the Potency entry in experiment [8], in [19], in experiment [20], in experiment [17] and in experiment [11] was “inactive” throughout. Also, the outcome in experiment [12] and in experiment [13] was inactive.
For `O=C(O)c1cccnc1Nc1cccc(C(F)(F)F)c1`, the Potency result in [1], in experiment [15], in [16], in experiment [18], in experiment [5] and in experiment [6] was “inactive” in each case. The Potency entry in experiment [7], in experiment [8] and in experiment [9] was “inactive” in each case. The outcome in experiment [3], in [4] and in experiment [13] was inactive. In addition, the Potency in experiment [20] is 11.9 µM (active).
Regarding `CC(=O)Nc1cccc(N)c1`, the Potency entry in [2], in experiment [14], in [15], in [16], in [18] and in [5] was “inactive” throughout. In addition, the Potency entry in [6], in experiment [9], in experiment [19], in [20] and in [17] was “inactive” in each case. The compound was classed as inactive in [3], in experiment [4] and in [12]. The Potency in experiment [8] is 62 µM (active).
Turning to `N#CCCCC(C#N)CCC#N` (stereo unspecified), the Potency entry in experiment [1], in experiment [14], in experiment [15], in [18], in experiment [5] and in experiment [6] was “inactive” each time. In addition, the Potency result in experiment [7], in experiment [8], in [9], in [19] and in [10] was “inactive” throughout. Further, the result in [3], in experiment [4], in experiment [12] and in experiment [13] was inactive.
